# Source: PubChem BioAssay AID602399 (Sanford-Burnham Center for Chemical Genomics, 2012)
# About 2,800 (0.78%) of roughly 360,000 compounds were called active. For the sample, actives were picked, then their nearest neighbours and some compounds at random. A number with no mark means an inactive call. Cut-off read from the data, not from the text of the source: active = inhibition above about 26%; inactive = the rest.
# Test system: Nicotinate-nucleotide adenylyltransferase NadD (Staphylococcus aureus N315)
# Experiment: inhibitors of S. aureus NadD, primary screen, biochemical, colorimetric, uHTS (AID 602399)
# Settings: purified NadD enzyme, colorimetric absorbance read-out; at 20 µM; active compounds read high
row,SMILES,inhibition
1,O=C(Nc1ccc(S(=O)(=O)Nc2nccs2)cc1)c1cc(=O)[nH]c2ccccc12,-0.912%
2,CCOc1ccccc1C1CC(c2ccc(Cl)cc2)Nc2nc(N)nn21 (centres undefined),9.48%
3,O=c1c([N+](=O)[O-])cccn1Cc1ccc(F)cc1Cl,-2.47%
4,CCOC(OCC)c1ccc(/C=C\c2nccc(N)n2)cc1,-3.79%
5,CCOc1cc(/C=C2\C(=N)N3N=C(C)SC3=NC2=O)ccc1OCCOc1ccccc1,22.4%
6,Cc1ccc2nc(SCC(=O)N3CC(C)OC(C)C3)nc(=O)n2c1 (centres undefined),-2.71%
7,COc1ccc(C(C#N)(CC(=O)O)c2cnccn2)cc1OC (centres undefined),-3.22%
8,O=C(OCc1cn(-c2ccc(Cl)c(Cl)c2)nn1)c1ccccc1Cl,0.666%
9,CC/C(=N\O)C(C)(C)/[N+]([O-])=C/c1ccc(Br)cc1,-4.93%
10,Cc1cc(C)n2nc(C(=O)Nc3cccc(S(=O)(=O)N4CCOCC4)c3)nc2n1,-1.81%
11,CCCOc1ccc(C2C(C(=O)c3ccc(C)o3)=C(O)C(=O)N2CCCn2ccnc2)cc1 (centres undefined),17.5%
12,COc1cc(Cl)cc(C2NC(=O)NC(C)=C2C(=O)NCc2ccccc2)c1O (centres undefined),-2.49%
13,CC12CN(Cc3ccccc3)CC(C)(CN(Cc3ccccc3)C1)C2=NO,-2.69%
14,COc1ccc(NS(=O)(=O)c2ccc(NC(=S)NC(=O)/C=C/c3ccc(C)cc3)cc2)nn1,52.5% (active)
15,NC(c1ccccc1)c1csc(NC(=O)Nc2cccc(C(F)(F)F)c2)n1 (centres undefined),3.58%
16,COc1ccc(C(=O)Nc2cccc(/C=C(/CCC(=O)O)c3nc4ccccc4s3)c2)cc1,35.2% (active)
17,CC1(Oc2cccc(F)c2)CCN(Cc2ccccc2OC(F)F)C1 (centres undefined),-4.85%
18,Oc1oc(-c2ccccc2Br)nc1/C=N/c1ccccn1,-8.02%
19,O=C1CCCN2N=C(SCC(=O)Nc3ccc(Br)cc3)SC2=N1,0%
20,Cc1cccc(C2C3=C(CCCC3=O)N=C3c4ccccc4C(=O)C32)c1 (centres undefined),3.15%
21,CC(C)C(NC(=O)c1c(F)cccc1F)C(=O)NCc1ccncc1 (centres undefined),-4.3%
22,Cc1cc(C(=O)OC(C)C(=O)NC2CCCCC2C)c(C)o1 (centres undefined),-0.327%
23,Cc1ccc(Cc2cnc(NC(=O)/C(C#N)=C/c3ccc(-c4cccc([N+](=O)[O-])c4)o3)s2)cc1,51.2% (active)
24,O=C1C2N=NN(CC(=O)N3N=C(c4cccc5ccccc45)CC3c3ccccc3)C2C(=O)N1c1ccccc1 (centres undefined),48.5% (active)
